Results taken from PubChem BioAssay.
Active and inactive are the calls of the source.

How the values were obtained:
[1] = tested on: Plasmodium falciparum Sir2 (PF13_0152, Sir2A); test: pfSir2 binders on small-molecule microarrays, primary screen, biochemical, small-molecule microarray, 635 nm fluorescence (AID 1098); conditions: small-molecule microarray binding, fluorescence 635 nm; higher = more signal;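 note: score merges spot fluorescence intensity with its signal-to-noise ratio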
[2] = small-molecule microarray binders of probe aDKK1, primary screen, biochemical, biotinylated probe, 635/667 nm fluorescence (AID 1099); conditions: higher = more signal;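 note: score merges 667nm spot fluorescence with signal to noise across triplicate slides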
[3] = small-molecule microarray binders of probe aCHRDL2, primary screen, biochemical, biotinylated probe, 635/667 nm fluorescence (AID 1100); conditions: higher = more signal
[4] = splicing luciferase reporter signal modulators, primary screen, spliceosome inhibition project, cell-based, HEK293, splice +/- reporter (AID 1101); conditions: luminescence, 24 h, higher = more signal, called active from +8 up or from −8 down;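 note: HEK293 cells carrying a splicing-competent luciferase reporter gene; test concentration not given here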
[5] = molecular target: Fibroblast growth factor 10 (Homo sapiens) (UniProt O15520); test: FGF10 binders on small-molecule microarrays, primary screen, biochemical, small-molecule microarray, 635 nm fluorescence (AID 1102); conditions: FGF10 binding, fluorescence 635 nm, higher = more signal
Chain of Fibroblast growth factor 10 (Homo sapiens) (O15520 whole entry, looked up): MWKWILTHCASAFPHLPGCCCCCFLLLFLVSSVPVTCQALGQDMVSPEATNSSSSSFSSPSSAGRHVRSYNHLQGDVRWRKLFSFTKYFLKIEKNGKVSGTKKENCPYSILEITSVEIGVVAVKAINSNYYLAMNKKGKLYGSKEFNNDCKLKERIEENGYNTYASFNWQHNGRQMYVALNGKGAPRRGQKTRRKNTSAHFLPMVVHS

[6] = tested on: glycogen synthase kinase-3 (GSK3A per assay name; protocol says GSK3B); test: GSK3 binders on small-molecule microarrays, primary screen, biochemical, small-molecule microarray, 635 nm fluorescence, GSK3A (AID 1103); conditions: small-molecule microarray binding, fluorescence 635 nm; higher = more signal; note: the record names both GSK3A and GSK3B
[7] = molecular target: Epidermal growth factor receptor (Homo sapiens) (UniProt P00533); test: EGFR binders on small-molecule microarrays, primary screen, biochemical, small-molecule microarray, 635 nm fluorescence (AID 1104); conditions: EGFR binding, higher = more signal;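 note: score merges 667 nm emission intensity with spot signal to noise over triplicate slides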
Chain of Epidermal growth factor receptor (Homo sapiens) (P00533 whole entry, looked up): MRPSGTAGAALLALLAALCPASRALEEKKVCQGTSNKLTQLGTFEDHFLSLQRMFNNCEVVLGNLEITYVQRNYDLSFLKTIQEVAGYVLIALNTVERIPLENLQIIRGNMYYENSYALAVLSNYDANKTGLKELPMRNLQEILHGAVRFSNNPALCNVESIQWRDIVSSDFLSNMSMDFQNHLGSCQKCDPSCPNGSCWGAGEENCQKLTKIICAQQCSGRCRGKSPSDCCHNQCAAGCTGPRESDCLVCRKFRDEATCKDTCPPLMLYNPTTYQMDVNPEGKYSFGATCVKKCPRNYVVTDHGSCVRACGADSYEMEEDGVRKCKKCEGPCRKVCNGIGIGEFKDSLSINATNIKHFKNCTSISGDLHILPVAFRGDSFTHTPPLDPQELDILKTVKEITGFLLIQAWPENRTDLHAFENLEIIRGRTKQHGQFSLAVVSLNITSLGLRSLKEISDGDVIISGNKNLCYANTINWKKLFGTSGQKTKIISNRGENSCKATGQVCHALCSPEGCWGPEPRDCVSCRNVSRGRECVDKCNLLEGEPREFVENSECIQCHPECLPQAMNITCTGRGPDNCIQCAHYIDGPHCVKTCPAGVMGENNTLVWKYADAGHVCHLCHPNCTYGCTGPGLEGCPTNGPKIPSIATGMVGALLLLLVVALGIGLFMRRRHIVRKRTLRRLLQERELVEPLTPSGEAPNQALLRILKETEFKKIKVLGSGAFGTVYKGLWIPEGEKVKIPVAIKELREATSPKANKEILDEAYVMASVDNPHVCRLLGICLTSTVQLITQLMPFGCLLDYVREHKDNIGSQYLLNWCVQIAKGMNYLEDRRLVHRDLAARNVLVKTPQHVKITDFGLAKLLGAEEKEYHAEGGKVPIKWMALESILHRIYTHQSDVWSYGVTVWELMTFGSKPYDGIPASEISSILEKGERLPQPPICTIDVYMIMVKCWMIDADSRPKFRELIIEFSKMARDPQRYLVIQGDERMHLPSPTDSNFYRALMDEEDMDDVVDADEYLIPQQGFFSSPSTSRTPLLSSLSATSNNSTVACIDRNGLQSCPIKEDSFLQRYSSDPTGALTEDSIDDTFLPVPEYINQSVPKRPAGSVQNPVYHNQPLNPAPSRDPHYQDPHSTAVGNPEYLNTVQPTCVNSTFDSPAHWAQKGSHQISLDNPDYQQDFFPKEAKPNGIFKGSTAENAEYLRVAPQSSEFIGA

[8] = molecular target: Follistatin-related protein 3 (Homo sapiens) (UniProt O95633); test: FSTL3 binders on small-molecule microarrays, primary screen, biochemical, small-molecule microarray, 635 nm fluorescence (AID 1105); conditions: FSTL3 binding, higher = more signal;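 note: score merges emission near 667 nm and signal to noise per printed spot across three slides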
Chain of Follistatin-related protein 3 (Homo sapiens) (O95633 whole entry, looked up): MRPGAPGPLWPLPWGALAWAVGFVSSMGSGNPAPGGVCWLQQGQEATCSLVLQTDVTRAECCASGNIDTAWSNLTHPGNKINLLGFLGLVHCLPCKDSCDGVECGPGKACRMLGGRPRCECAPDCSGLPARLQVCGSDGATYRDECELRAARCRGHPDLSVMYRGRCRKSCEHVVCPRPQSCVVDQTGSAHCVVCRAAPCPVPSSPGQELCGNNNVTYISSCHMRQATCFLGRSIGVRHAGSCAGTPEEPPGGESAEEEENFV

[9] = molecular target: Dickkopf-related protein 1 (Homo sapiens) (UniProt O94907); test: DKK1 binders on small-molecule microarrays, primary screen, biochemical, small-molecule microarray, 635 nm fluorescence scan (AID 1106); conditions: DKK1 binding, higher = more signal;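 note: score merges emission near 667 nm with signal to noise over three replicate slides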
Chain of Dickkopf-related protein 1 (Homo sapiens) (O94907 whole entry, looked up): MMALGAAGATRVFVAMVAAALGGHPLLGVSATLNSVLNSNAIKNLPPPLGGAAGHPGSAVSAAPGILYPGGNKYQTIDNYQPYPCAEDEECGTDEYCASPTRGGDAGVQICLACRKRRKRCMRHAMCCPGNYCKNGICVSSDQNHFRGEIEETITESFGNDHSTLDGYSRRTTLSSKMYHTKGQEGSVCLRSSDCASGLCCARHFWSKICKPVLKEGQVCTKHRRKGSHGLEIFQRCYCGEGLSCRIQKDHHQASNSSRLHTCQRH

[10] = tested on: Inhibin beta A chain (activin A); test: INHBA (activin A) binders on microarrays, primary screen, biochemical, small-molecule microarray, 635 nm fluorescence scan (AID 1107); conditions: small-molecule microarray binding, higher = more signal;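 note: mouse activin A protein probed at 4.33 µg/mL on printed slides; score merges bound-protein fluorescence near 667 nm with spot signal-to-noise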
[11] = tested on: Human papillomavirus type 1a protein E7 (residues 44-93); test: HPV1a E7 fragment binders on microarrays, primary screen, biochemical, small-molecule microarray, residues 44-93, 635 nm fluorescence (AID 1108); conditions: small-molecule microarray binding, fluorescence 635 nm; higher = more signal;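 note: E7 fragment applied at 1 µg/mL in TBST for 1 h at 4 C; score combines spot fluorescence with its signal to noise ratio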
[12] = modulators of HCV replicon luciferase signal, primary screen, HCV replication inhibitor project, Huh7 cells, luciferase reporter (AID 1109); conditions: 48 h, higher = more signal;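 note: huh7 hepatoma cells harbouring a luciferase neomycin HCV replicon reporter; luciferase luminescence as measure of HCV replicon replication; test concentration not given here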
[13] = molecular target: Left-right determination factor 2 (Homo sapiens) (UniProt O00292); test: LEFTY2 binders on small-molecule microarrays, primary screen, biochemical, small-molecule microarray, 635 nm fluorescence scan (AID 1110); conditions: LEFTY2 binding, higher = more signal
Chain of Left-right determination factor 2 (Homo sapiens) (O00292 whole entry, looked up): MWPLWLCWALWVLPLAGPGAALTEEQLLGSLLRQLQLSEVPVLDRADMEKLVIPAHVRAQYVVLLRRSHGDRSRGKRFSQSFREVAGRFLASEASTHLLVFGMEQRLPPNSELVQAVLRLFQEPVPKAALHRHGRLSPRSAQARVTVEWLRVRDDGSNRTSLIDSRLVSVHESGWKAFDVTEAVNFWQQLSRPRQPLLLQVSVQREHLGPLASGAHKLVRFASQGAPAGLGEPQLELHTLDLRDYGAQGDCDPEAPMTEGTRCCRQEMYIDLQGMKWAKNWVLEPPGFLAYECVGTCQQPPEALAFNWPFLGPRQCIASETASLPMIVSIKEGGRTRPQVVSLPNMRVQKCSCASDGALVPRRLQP

[14] = molecular target: Calmodulin-1 (Homo sapiens) (UniProt P0DP23); test: CALM1 binders on microarrays, EGTA buffer, profiling panel, biochemical, small-molecule microarray, Cy5-labelled CALM1 (AID 1111); conditions: Cy5-CALM1 binding fluorescence, higher = more signal;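 note: labelled calmodulin applied in Tris saline Tween buffer holding calcium plus EGTA and DTT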
[15] = molecular target: Calmodulin-1 (Homo sapiens) (UniProt P0DP23); test: calcium-bound CALM1 binders on microarrays, profiling panel, artefact control for SMM control-protein annotation, biochemical, small-molecule microarray, Cy5-labelled CALM1, plus calcium (AID 1112); conditions: Cy5-CALM1 binding fluorescence, higher = more signal;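 note: score merges spot fluorescence with signal to noise from triplicate slides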
[16] = small-molecule microarray binders of probe aWnt5a, primary screen, biochemical, biotinylated probe, 635/667 nm fluorescence (AID 1113); conditions: higher = more signal;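 note: score merges 667 nm fluorescence intensity with signal-to-noise per printed feature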
[17] = small-molecule microarray binders of probe aShh, primary screen, biochemical, biotinylated probe, 635/667 nm fluorescence (AID 1114); conditions: higher = more signal;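 note: probe is biotin-labelled aShh protein from a stem cell growth factor screen; measures binding of labelled protein to compounds printed on the slide; score merges feature fluorescence at 667 nm with signal-to-noise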
[18] = small-molecule microarray binders of probe aNog, primary screen, biochemical, biotinylated probe, 635/667 nm fluorescence (AID 1115); conditions: higher = more signal;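 note: probe is biotinylated aNog protein used at 0.15 µg/mL for 1 h at 4 C; z-score combines 667 nm fluorescence of each spot with its signal to noise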
[19] = molecular target: Torsin-1A-interacting protein 1 (Homo sapiens) (UniProt Q5JTV8); test: LAP1 binders from COS7 cell lysate, primary screen, small-molecule microarray, 635/667 nm fluorescence (AID 1116); conditions: COS7-hLAP1 lysate binding, 635 nm fluorescence, higher = more signal
Chain of Torsin-1A-interacting protein 1 (Homo sapiens) (Q5JTV8 whole entry, looked up): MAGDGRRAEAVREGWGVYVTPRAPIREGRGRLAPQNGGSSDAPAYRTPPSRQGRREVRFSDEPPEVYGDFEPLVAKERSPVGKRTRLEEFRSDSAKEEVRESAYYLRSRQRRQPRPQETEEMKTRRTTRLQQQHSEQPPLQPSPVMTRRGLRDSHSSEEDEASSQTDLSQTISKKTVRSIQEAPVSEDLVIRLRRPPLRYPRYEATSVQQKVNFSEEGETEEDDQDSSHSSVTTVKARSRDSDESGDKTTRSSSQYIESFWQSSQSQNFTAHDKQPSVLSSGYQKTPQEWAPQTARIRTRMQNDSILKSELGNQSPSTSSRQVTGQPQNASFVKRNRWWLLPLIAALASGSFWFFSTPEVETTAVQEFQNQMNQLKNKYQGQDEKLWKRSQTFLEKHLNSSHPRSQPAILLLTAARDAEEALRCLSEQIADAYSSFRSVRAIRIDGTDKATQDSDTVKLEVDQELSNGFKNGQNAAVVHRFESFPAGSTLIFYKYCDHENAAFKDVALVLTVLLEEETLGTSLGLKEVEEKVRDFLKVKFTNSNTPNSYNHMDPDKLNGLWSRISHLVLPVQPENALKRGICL

[20] = molecular target: Alpha-bungarotoxin (Bungarus multicinctus) (UniProt P60615); test: alpha-bungarotoxin binders on microarray, profiling panel, artefact control for SMM control protein annotation, biochemical, small-molecule microarray, Alexa647 label, 635/667 nm fluorescence (AID 1117); conditions: alpha-BTX-A647 binding fluorescence, higher = more signal
Chain of Alpha-bungarotoxin (Bungarus multicinctus) (P60615 whole entry, looked up): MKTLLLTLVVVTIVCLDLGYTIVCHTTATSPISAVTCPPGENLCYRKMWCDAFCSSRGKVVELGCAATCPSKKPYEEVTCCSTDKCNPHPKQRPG

Compound	composite z-score [1]	composite z-score [2]	composite z-score [3]	z-score [4]	composite z-score [5]	composite z-score [6]	composite z-score [7]	composite z-score [8]	composite z-score [9]	composite z-score [10]	composite z-score [11]	z-score [12]	composite z-score [13]	composite z-score [14]	composite z-score [15]	composite z-score [16]	composite z-score [17]	composite z-score [18]	composite z-score [19]	composite z-score [20]
CC(C)(C)N1CC=CC23O[C@@H]4C=CCOC(=O)[C@@H]4[C@H]2C(=O)N(CCCCCO)[C@@H]3C1=O (stereo not given in full)	1.12	-0.275	0.0408	-0.018 (inactive)	-0.804	-1.54	-1.63	-1.67	-0.499	-0.0694	-1.2	-0.394	-0.788	-0.821	-0.0669	-0.169	-0.221	1.03	2.1	-1.45
C=C(COC)C(=O)CC[C@@H](OC(=O)c1cccnc1)c1ccc(CO)o1	0.691	-0.2	-0.237	1.86 (inactive)	0.0396	0.457	0.182	0.916	0.611	1.58	0.369	-0.778	0.355	-0.0743	-0.116	-0.1	-0.0977	0.094	0.424	0.285
COCCOC(=O)N1C(=O)[C@@]2(c3cc(C#CCC(C(=O)OC)C(=O)OC)ccc31)[C@H](C(=O)N1CCCCCCC1)[C@H]1C(=O)O[C@H](c3ccccc3)[C@H](c3ccccc3)N1[C@@H]2c1ccc(OCCO)cc1	1.74	2.72	1.65	0.161 (inactive)	1.45	1.35	1.76	1.65	2.25	1.62	1.49	-0.981	1.33	2.48	1.67	1.21	1.19	3.01	4.31	3.31
C=CCN1C(=O)[C@]2(O[C@H](CCO)[C@@H]([Si](C)(C)c3ccc(OC)cc3)[C@@H]2C)c2cc(NC(=O)[C@H](C)O)ccc21	1.45	-0.191	-0.159	-1.26 (inactive)	1.27	0.984	-0.191	0.267	0.0607	0.197	0.942	-4.97	0.0707	0.737	-0.217	-0.0799	0.13	-0.204	0.925	0.69
O=C(NCc1ccccc1)[C@]1(CCS(=O)(=O)c2ccccc2)N=C(c2ccc(OCCCO)cc2)O[C@@H]1c1ccccc1	1.31	0.255	0.264	0.637 (inactive)	1.42	1.32	0.325	1.41	0.168	0.604	1.15	-2.05	0.554	1.53	0.206	0.0579	0.182	0.0539	0.51	0.452
